# A number with no mark means an inactive call. Inconclusive results are not listed. Entries that show only a call come without a potency. Active and inactive are the calls of the source. Unless noted, the call rests on the fitted dose curve; in most records, active means well fitted curve in the direction sought with a large enough effect in the repeat runs; inconclusive means weak or mixed curves; inactive means no such curve, though single readings can be large; an effect the other way counts as inactive or inconclusive.
# How the values were obtained:
# [1] = qHTS assay for small molecules that induce genotoxicity in human embryonic kidney cells expressing luciferase-tagged ATAD5 (AID 651632); details: HEK293T ATAD5-luciferase induction, 16 h; series mostly up to 83.3 µM; further: nearly all actives have a fitted effect of over 15% in size
# Outline: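 Concentration-response screen for ATAD5 upregulation in HEK293T luciferase reporter cells; 16 hr treatment at 37C, then luminescence after 30 min with Amplite at room temperature.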
# [2] = qHTS assay for small molecule agonists of the p53 signaling pathway - cell viability (AID 651633; calls by dose curve; further: nearly all actives have a fitted effect of over 30% in size); details: p53RE-bla HCT-116 viability, ATP luminescence, 16 h; series mostly up to 83.3 µM
# Outline: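 p53RE-bla cells, seeded at 4,000 per well and rested 5 h at 37 C/5% CO2, received compounds in DMSO for 16 h at 37 C. CellTiter-Glo was then added, and luminescence was read after 30 min at room temperature to gauge cytotoxicity.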
# [3] = qHTS assay for small molecules that induce genotoxicity in human embryonic kidney cells expressing luciferase-tagged ATAD5 - cell viability (AID 651634; calls by dose curve; further: nearly all actives have a fitted effect of over 25% in size); details: HEK293T ATAD5-luc cells viability, CellTiter-Fluor, 15.5 h; series mostly up to 83.3 µM
# Outline: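 15.5 hr compound or vehicle exposure of HEK293T cells expressing luciferase-tagged ATAD5 at 37C; live-cell protease activity is read by fluorescence after 30 min of CellTiter-Fluor.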
# [4] = qHTS assay for small molecule disruptors of the mitochondrial membrane potential - cell viability (AID 720634; calls by dose curve;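 further: human HepG2 liver cancer cells; nearly all actives have a fitted effect of over 20% in size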); details: HepG2 viability, ATP luminescence (CellTiter-Glo), 1 h; series mostly up to 83.2 µM
# Outline: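 In this qHTS format, HepG2 cells plated overnight were pinned with compound, incubated 1 hr, and assayed for ATP luminescence with CellTiter-Glo after m-MPI dye addition.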
# [5] = qHTS assay to test for compound auto fluorescence at 590 nm (red) in HepG2 cells (AID 720674); details: HepG2 autofluorescence, red 540/590 nm, 1 h; series mostly up to 91.3 µM
# Outline: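 Compound auto-fluorescence is scored relative to Rose Bengal sodium, measured at 540/590 nm in live HepG2 cultures after 1 hr compound contact (37 C, 5% CO2).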
# [6] = qHTS assay to test for compound auto fluorescence at 535 nm (green) in HepG2 cells (AID 720675); details: green autofluorescence 485/535 nm, 1 h; series mostly up to 91.3 µM
# [7] = qHTS assay to test for compound auto fluorescence at 460 nm (blue) in HEK293 cells (AID 720678); details: blue autofluorescence 405/460 nm; series mostly up to 91.3 µM
# Outline: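 Intrinsic compound fluorescence is recorded in live HEK293 cultures after overnight incubation at 37C, 5% CO2, using excitation 405 nm and emission 460 nm. Values are referenced to triamterene.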
# [8] = qHTS assay to test for compound auto fluorescence at 590 nm (red) in HEK293 cells (AID 720679); details: red autofluorescence 540/590 nm; series mostly up to 91.3 µM
# Outline: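 Red autofluorescence, HEK293 cells: 2,000 cells/well; attach 4-5 hr 37C; add 23 nL cpd or DMSO; incubate o/n 37C 5% CO2; read Ex540/Em590; Rose Bengal sodium reference.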
# [9] = qHTS assay to test for compound auto fluorescence at 535 nm (green) in HEK293 cells (AID 720680); details: green autofluorescence 485/535 nm; series mostly up to 91.3 µM
# [10] = qHTS assay to test for compound auto fluorescence at 460 nm (blue) in HEK293 cell free culture (AID 720681); details: cell-free medium, autofluorescence 405/460 nm (blue); series mostly up to 91.3 µM
# Outline: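 Test compounds were pinned into cell-free culture medium (DMEM with 10% FBS) and fluorescence was read directly at Ex/Em 405/460 nm. Signals were expressed as fluorescence equivalents of triamterene, with DMSO vehicle as control.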
# [11] = qHTS assay to test for compound auto fluorescence at 535 nm (green) in HEK293 cell free culture (AID 720682); details: cell-free medium, green autofluorescence 485/535 nm, active compounds read high; series mostly up to 91.3 µM
# Outline: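 No cells present: wells hold DMEM supplemented with 10% FBS, into which compound or vehicle is pinned. Green emission is then recorded (485 nm excitation, 535 nm emission) and scaled to fluorescein.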
# [12] = qHTS assay to test for compound auto fluorescence at 590 nm (red) in HEK293 cell free culture (AID 720683); details: cell-free medium autofluorescence, Ex540/Em590 red; series mostly up to 91.3 µM
# Outline: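 Tox21 10K library compounds were pinned into cell-free DMEM with 10% FBS and fluorescence was read at excitation 540 nm. Activity is expressed as Rose Bengal sodium equivalency.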
# [13] = qHTS assay to test for compound auto fluorescence at 590 nm (red) in HepG2 cell free culture (AID 720684); details: cell-free medium autofluorescence, red 540/590 nm; series mostly up to 91.3 µM
# Outline: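 Ex 540 / Em 590 nm read of compound in cell-free MEM (10% FBS). Rose Bengal sodium reference.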
# [14] = qHTS assay to test for compound auto fluorescence at 460 nm (blue) in HepG2 cell free culture (AID 720685); details: Cell-free culture medium, blue autofluorescence 405/460 nm; series mostly up to 91.3 µM
# Outline: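 Cell-free plates of MEM plus 10% FBS received 23 nL compound or DMSO vehicle; blue-channel (405/460 nm) intensity scored against triamterene as reference fluorophore.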
# [15] = qHTS assay to test for compound auto fluorescence at 535 nm (green) in HepG2 cell free culture (AID 720686); details: Cell-free medium, green autofluorescence 485/535 nm; series mostly up to 91.3 µM
# [16] = qHTS assay to test for compound auto fluorescence at 460 nm (blue) in HepG2 cells (AID 720687); details: autofluorescence 405/460 nm, 1 h; series mostly up to 91.3 µM
# Outline: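 Cells (2,000/well in MEM with 10% FBS) attached overnight at 37 C, then were exposed to compound or DMSO for 1 hr at 37 C, 5% CO2. Fluorescence read at Ex/Em 405/460 nm, expressed as triamterene-equivalent signal.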
# [17] = molecular target: Glucocorticoid receptor (Homo sapiens) (UniProt P04150); assay: qHTS assay to identify small molecule agonists of the glucocorticoid receptor (GR) signaling pathway (AID 720691; active means well fitted activation curve with a large enough effect in the signal ratio in the repeat runs, not every such curve was filed as active; the % refers to the signal ratio; further: potency means the concentration at half of the fitted maximal effect); details: GR-bla HeLa, beta-lactamase reporter ratio, 18 h; series mostly up to 62.4 µM
# Sequence of Glucocorticoid receptor (Homo sapiens) (P04150 whole entry, looked up): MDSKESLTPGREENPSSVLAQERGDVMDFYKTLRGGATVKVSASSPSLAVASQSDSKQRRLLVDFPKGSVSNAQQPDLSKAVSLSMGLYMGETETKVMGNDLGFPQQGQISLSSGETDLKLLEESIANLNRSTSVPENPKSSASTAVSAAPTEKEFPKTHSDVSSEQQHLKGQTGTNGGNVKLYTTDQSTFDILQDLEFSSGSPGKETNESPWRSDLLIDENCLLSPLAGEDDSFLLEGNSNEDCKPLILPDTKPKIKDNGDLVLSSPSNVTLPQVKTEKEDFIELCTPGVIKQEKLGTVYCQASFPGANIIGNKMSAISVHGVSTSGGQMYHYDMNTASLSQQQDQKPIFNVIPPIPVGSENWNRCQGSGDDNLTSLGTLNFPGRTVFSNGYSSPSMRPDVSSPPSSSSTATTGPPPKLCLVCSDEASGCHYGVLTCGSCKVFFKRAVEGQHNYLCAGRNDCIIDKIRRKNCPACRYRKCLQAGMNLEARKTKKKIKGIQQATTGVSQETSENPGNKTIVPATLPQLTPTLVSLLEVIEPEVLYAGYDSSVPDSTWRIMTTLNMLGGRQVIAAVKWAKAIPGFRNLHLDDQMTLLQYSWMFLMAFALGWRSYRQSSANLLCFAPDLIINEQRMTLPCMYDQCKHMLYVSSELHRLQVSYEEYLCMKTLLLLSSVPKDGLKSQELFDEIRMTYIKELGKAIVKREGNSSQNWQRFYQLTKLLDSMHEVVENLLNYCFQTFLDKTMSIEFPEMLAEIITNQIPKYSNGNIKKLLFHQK
# Outline: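 Measures GR pathway activation through a GRE-beta-lactamase reporter stably integrated in HeLa cells, with 18 h compound treatment at 37 C and fluorescence detection using a FRET substrate.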
# [18] = qHTS assay for small molecule disruptors of the mitochondrial membrane potential (AID 720635); details: HepG2 mitochondrial membrane potential, Mito-MPS dye ratio; series mostly up to 83.2 µM
# Outline: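 HepG2 cells (2,000/well) attached overnight at 37C, then took compound for 1 hr at 37C, 5% CO2. Mito-MPS dye was added for 30 min; fluorescence was read at 490/535 nm (monomers) and 540/590 nm (aggregates).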
# [19] = qHTS assay for small molecule agonists of the p53 signaling pathway (AID 651631; calls by dose curve; further: nearly all actives have a fitted effect of over 15% in size); details: HCT-116 p53RE-bla reporter, beta-lactamase FRET ratio, 16 h; series mostly up to 73.3 µM
# Outline: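 Agonist mode screen using a stably integrated beta-lactamase gene under p53 response elements in HCT-116 cells. Compound exposure lasts 16 h at 37 °C; fluorescence intensity is measured following 2 h FRET substrate loading.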
# [20] = molecular target: Glucocorticoid receptor (Homo sapiens) (UniProt P04150); assay: qHTS assay to identify small molecule antagonists of the glucocorticoid receptor (GR) signaling pathway (AID 720692; active means well fitted inhibition curve with a large enough effect in the signal ratio in the repeat runs, not every such curve was filed as active; the % refers to the signal ratio); details: GR-bla HeLa, beta-lactamase FRET ratio, dexamethasone-stimulated, 18 h; series mostly up to 58.5 µM
# Outline: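 Tox21 10K library screened in concentration-response for blockade of dexamethasone (5 nM final)-induced GRE-bla reporter activity in HeLa cells; 18 h treatment, fluorescence read.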
SMILES,Potency [1],Potency [2],Potency [3],Potency [4],outcome [5],outcome [6],Potency [7],outcome [8],outcome [9],Potency [10],outcome [11],outcome [12],outcome [13],Potency [14],outcome [15],Potency [16],Potency [17],Potency [18],Potency [19],Potency [20]
C=CC(C)(C)CC(=O)OC,inactive,inactive,inactive,inactive,inactive,inactive,inactive,inactive,inactive,inactive,inactive,inactive,inactive,inactive,inactive,inactive,inactive,,,
c1ccc(COCc2ccccc2)cc1,inactive,inactive,inactive,inactive,inactive,inactive,inactive,inactive,inactive,inactive,inactive,inactive,inactive,inactive,inactive,inactive,inactive,inactive,,
CC1=NN(c2ccc(C(=O)O)cc2)C(=O)C1,inactive,inactive,inactive,inactive,inactive,inactive,inactive,inactive,inactive,inactive,inactive,inactive,inactive,inactive,inactive,inactive,,inactive,,
CCCCC(=O)O[C@]1(C(=O)CO)[C@@H](C)C[C@H]2[C@@H]3CCC4=CC(=O)C=C[C@]4(C)[C@@]3(F)[C@@H](O)C[C@@]21C,,,inactive,,,inactive,inactive,inactive,inactive,inactive,inactive,,inactive,inactive,inactive,inactive,1.9 nM (active),,inactive,
CC1(C)C(=O)N(Br)C(=O)N1Cl,,inactive,inactive,inactive,inactive,inactive,inactive,,inactive,inactive,inactive,inactive,inactive,inactive,inactive,inactive,,,inactive,
CC(C)CCCCCOC(=O)CCCCC(=O)OCCCCCC(C)C,inactive,inactive,inactive,inactive,,inactive,inactive,inactive,inactive,inactive,inactive,inactive,inactive,inactive,inactive,inactive,inactive,inactive,,inactive
CCC(C)(O)CCC=C(C)C (centres undefined),inactive,inactive,inactive,inactive,inactive,inactive,,inactive,inactive,,inactive,inactive,inactive,inactive,inactive,inactive,inactive,inactive,,inactive
CC(=N\O)/C(C)=N/O,,inactive,,inactive,inactive,inactive,inactive,inactive,inactive,,inactive,inactive,inactive,inactive,inactive,inactive,,,inactive,

# — PubChem BioAssay (Tox21)
